The nature of assay [1]: Human pregnane X receptor (PXR) small molecule agonists, qHTS cell viability counter screen (AID 1346977). Note: nearly all actives have a fitted effect of over 50% in size. The essentials:
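Tox21 qHTS format; PXR-Luc HepG2, 2,000/well, charcoal-stripped FBS 5%. Cpd exposure 24hr. Read: CellTiter-Fluor fluorescence, multiplexed with luciferase.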

Assay [2] is described as follows: Caspase-3/7 induction in HepG2 cells by small molecules, qHTS assay (AID 1346978). Note: nearly all actives have a fitted effect of over 15% in size. The essentials:
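Wild-type HepG2 cells, 2,000/well, settled 5 hr at 37 C and 5% CO2, then compound-treated for 17 hr; caspase-3/7 activity read by luminescent Caspase-Glo 3/7 after 30 min at room temperature.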

Assay [3] can be described thus: Caspase-3/7 induction in CHO-K1 cells by small molecules, qHTS cell viability counter screen (AID 1346979). Note: nearly all actives have a fitted effect of over 35% in size. The essentials: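 CellTiter-Fluor viability check, qHTS format: wild-type CHO-K1, 16hr compound treatment, 1hr reagent incubation, fluorescence read.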
Assay [4] in a line: Caspase-3/7 induction in CHO-K1 cells by small molecules, qHTS assay (AID 1346980). Note: nearly all actives have a fitted effect of over 15% in size. A digest of the protocol: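 Wild-type CHO-K1 cells exposed to compounds for 17hr at 37 C, 5% CO2. Caspase-3/7 activity then measured by Caspase-Glo 3/7 luminescence after 30min at room temperature.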
Assay [5] is described as follows: Caspase-3/7 induction in HepG2 cells by small molecules, qHTS cell viability counter screen (AID 1346981). Note: series mostly up to about 92 µM; nearly all actives have a fitted effect of over 30% in size. A digest of the protocol:
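Counter screen for cytotoxicity: HepG2 exposed 16 hr to compounds, then CellTiter-Fluor viability signal (fluorescence, 1 hr reagent incubation).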

Assay [6] has as its target Nuclear receptor subfamily 1 group I member 2 (Homo sapiens) (UniProt O75469). In words: Human pregnane X receptor (PXR) small molecule agonists, qHTS assay (AID 1346982). Note: nearly all actives have a fitted effect of over 35% in size. Note: potency is the fitted concentration of half-maximal effect. A digest of the protocol:
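Luminescence (ONE-Glo, 30 min RT) after 24 hr compound exposure of PXR-Luc HepG2 cells; cells rested 5 hr post-plating in 5% charcoal-stripped FBS medium.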

Assay [7] deals with Cytochrome P450 2D6 (Homo sapiens) (UniProt P10635). In words: Cytochrome P450 Family 2 Subfamily D Member 6 (CYP2D6) small molecule antagonists: luciferase reporter qHTS assay (AID 1671196). Note: nearly all actives have a fitted effect of over 50% in size. Note: potency is the fitted concentration of half-maximal effect. A digest of the protocol: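 Inhibition of CYP2D6 was gauged by loss of luminescence, since light produced tracks the luciferin generated from a proluciferin substrate. A 10 min room-temperature preincubation preceded 1 h NADPH-supported turnover.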
Chain of Cytochrome P450 2D6 (Homo sapiens) (P10635 whole entry, looked up): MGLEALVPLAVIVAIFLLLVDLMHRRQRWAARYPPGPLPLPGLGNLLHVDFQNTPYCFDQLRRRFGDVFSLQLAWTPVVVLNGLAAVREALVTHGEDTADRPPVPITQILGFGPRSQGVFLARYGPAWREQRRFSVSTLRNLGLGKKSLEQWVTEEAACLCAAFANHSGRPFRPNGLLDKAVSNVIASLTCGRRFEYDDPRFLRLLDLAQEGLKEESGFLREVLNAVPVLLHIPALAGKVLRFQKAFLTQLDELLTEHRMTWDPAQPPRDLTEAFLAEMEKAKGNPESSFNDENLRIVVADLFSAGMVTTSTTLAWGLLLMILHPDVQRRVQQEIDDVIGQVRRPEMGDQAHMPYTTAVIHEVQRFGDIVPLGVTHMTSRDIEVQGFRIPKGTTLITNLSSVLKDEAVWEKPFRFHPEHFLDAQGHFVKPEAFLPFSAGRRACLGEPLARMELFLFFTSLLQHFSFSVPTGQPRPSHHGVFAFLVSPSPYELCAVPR

For assay [8], the target named is Cytochrome P450 2C19 (Homo sapiens) (UniProt P33261). In words: Cytochrome P450 Family 2 Subfamily C Member 19 (CYP2C19) small molecule antagonists: luciferase reporter qHTS assay (AID 1671197). Note: nearly all actives have a fitted effect of over 65% in size. Note: potency is the fitted concentration of half-maximal effect. The essentials: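 Luminescent readout of CYP2C19 activity: luciferin product detected 20 min after adding detection reagent. Before that, compound and enzyme-substrate mix preincubated 10 min at room temperature; NADPH-regenerating system started a 1 h, 37C reaction. Ketoconazole as positive control.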
Chain of Cytochrome P450 2C19 (Homo sapiens) (P33261 whole entry, looked up): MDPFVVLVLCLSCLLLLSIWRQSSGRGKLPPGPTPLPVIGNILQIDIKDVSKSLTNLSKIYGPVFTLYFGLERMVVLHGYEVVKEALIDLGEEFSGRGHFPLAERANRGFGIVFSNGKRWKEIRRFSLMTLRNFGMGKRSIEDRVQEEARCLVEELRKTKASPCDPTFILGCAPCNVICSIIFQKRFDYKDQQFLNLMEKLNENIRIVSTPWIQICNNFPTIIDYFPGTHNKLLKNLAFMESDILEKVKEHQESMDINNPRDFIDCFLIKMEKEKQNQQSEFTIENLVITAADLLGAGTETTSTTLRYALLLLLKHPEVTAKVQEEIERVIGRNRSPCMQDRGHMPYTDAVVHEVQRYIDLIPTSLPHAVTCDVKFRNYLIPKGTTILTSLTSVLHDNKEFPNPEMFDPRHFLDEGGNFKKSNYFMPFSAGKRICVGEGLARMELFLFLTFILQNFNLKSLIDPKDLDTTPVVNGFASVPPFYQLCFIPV

Assay [9] has as its target Cytochrome P450 2C9 (Homo sapiens) (UniProt P11712). In words: Cytochrome P450 Family 2 Subfamily C Member 9 (CYP2C9) small molecule antagonists: luciferase reporter qHTS assay (AID 1671198). Note: nearly all actives have a fitted effect of over 50% in size. Note: potency is the fitted concentration of half-maximal effect. The essentials:
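P450-Glo proluciferin substrate with CYP2C9 enzyme; 10 min RT preincubation, then NADPH regeneration 1 h at 37C; luciferin detection reagent 20 min RT, luminescence in relative luminescence units.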

In assay [10] the target is Cytochrome P450 1A2 (Homo sapiens) (UniProt P05177). In words: Cytochrome P450 Family 1 Subfamily A Member 2 (CYP1A2) small molecule antagonists: luciferase reporter qHTS assay (AID 1671199). Note: nearly all actives have a fitted effect of over 50% in size. Note: potency is the fitted concentration of half-maximal effect. A digest of the protocol:
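Signal from luciferin formed by CYP1A2 from a proluciferin substrate is read as luminescence, expressed in relative luminescence units. Compounds sit with enzyme 10 min, NADPH-driven reaction runs 1 h, all at room temperature.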

For assay [11], the target named is Voltage-gated inwardly rectifying potassium channel KCNH2 (Homo sapiens) (UniProt Q12809). In words: Human Ether-a-go-go-Related Gene (hERG) channel small molecule antagonists: fluorescence cell-based qHTS assay (AID 1671200). The essentials:
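Kinetic two-minute fluorescence traces, sampled at 1 s, were collected following thallium stimulus of U2OS cells (1000 per well) that had been cultured overnight at 37 C and loaded with FluxOR II.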

The target of assay [12] is Cytochrome P450 3A4 (Homo sapiens) (UniProt P08684). In words: Cytochrome P450 Family 3 Subfamily A Member 4 (CYP3A4) small molecule antagonists: luciferase reporter qHTS assay (AID 1671201). Note: nearly all actives have a fitted effect of over 50% in size. Note: potency is the fitted concentration of half-maximal effect. A digest of the protocol:
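Proluciferin-to-luciferin conversion by CYP3A4, NADPH-regenerated, 1 h RT; luminescence read as RLU. Ketoconazole as control.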

Assay [13] addresses Acetylcholinesterase (Homo sapiens) (UniProt P22303). In words: Acetylcholinesterase (AChE) small molecule antagonists: enzyme-based qHTS assay (AID 1347397; calls by dose curve; note: nearly all actives have a fitted effect of over 55% in size). The note with it: Potency: AChE enzyme activity inhibition; outcome: AChE enzyme activity inhibition. A digest of the protocol: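 Enzyme inhibition was scored from DTNB-detected thiocholine formed by recombinant human AChE acting on acetylthiocholine. The 30 min compound preincubation and 10 min substrate reaction were both run at room temperature, with DMSO as vehicle control.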

Assay [14] shares this target. In words: Acetylcholinesterase (AChE) small molecule antagonists: fluorescence cell-based qHTS assay (AID 1347398; calls by dose curve; note: nearly all actives have a fitted effect of over 50% in size). The note with it: Potency: AChE activity; outcome: AChE activity. The essentials: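 Endogenous acetylcholinesterase of SH-SY5Y neuroblastoma cells is measured in situ. After overnight attachment and 30 min compound exposure, cells receive acetylthiocholine and Thiolite Green; fluorescence is read after 40 min at room temperature.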

Assay [15] shares this target. In words: Acetylcholinesterase (AChE) small molecule antagonists: enzyme-based qHTS assay with human liver microsomes (AID 1347399; calls by dose curve; note: nearly all actives have a fitted effect of over 60% in size). The note with it: Potency: qHTS inhibition; outcome: qHTS inhibition. A digest of the protocol:
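Recombinant human AChE (50 mU/mL in the enzyme mix) and human liver microsomes (0.25 mg/mL final) were preincubated with compound and NADPH (0.25 mg/mL final) for 30 min at 37 C. Acetylthiocholine/DTNB was then added; thiocholine was read colorimetrically after 10 min at room temperature.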

Assay [16] has the same target. In words: Acetylcholinesterase (AChE) small molecule antagonists: colormetric cell-based qHTS assay (AID 1347395; calls by dose curve; note: nearly all actives have a fitted effect of over 30% in size). A digest of the protocol:
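AChE inhibition read colorimetrically via DTNB–thiocholine in SH-SY5Y cells. Compound 30 min, substrate 90 min, both 37 C.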

Assay [17] has as its target Nuclear receptor subfamily 1 group I member 2 (Rattus norvegicus) (UniProt Q9R1A7). In words: Rat pregnane X receptor (rPXR) activation by small molecules, qHTS assay (AID 1346983). Note: nearly all actives have a fitted effect of over 20% in size. The note with it: rPXR luciferase reporter cells, One-Glo luminescence, 24 h; stronger effect = higher value. A digest of the protocol: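 Cell-based rPXR activation assay: rPXR cells, 2,000 per well, rested 5hr at 37 C, then exposed to compounds in DMSO for 24 hr at 37 C. Luciferase activity read by One-Glo luminescence after 30 min at room temperature.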

The target of assay [18] is Nuclear receptor subfamily 1 group I member 2 (Homo sapiens) (UniProt O75469). In words: CYP3A4 induction through human pregnane X receptor (PXR) by small molecules, qHTS assay (AID 1346984). Note: nearly all actives have a fitted effect of over 40% in size. The essentials: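 DPX-2 reporter cells; 24h cpd, 37C; Luciferin-IPA 3uM final x3h; One-Glo 30 min RT; lumi read.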
Chain of Nuclear receptor subfamily 1 group I member 2 (Homo sapiens) (O75469 whole entry, looked up): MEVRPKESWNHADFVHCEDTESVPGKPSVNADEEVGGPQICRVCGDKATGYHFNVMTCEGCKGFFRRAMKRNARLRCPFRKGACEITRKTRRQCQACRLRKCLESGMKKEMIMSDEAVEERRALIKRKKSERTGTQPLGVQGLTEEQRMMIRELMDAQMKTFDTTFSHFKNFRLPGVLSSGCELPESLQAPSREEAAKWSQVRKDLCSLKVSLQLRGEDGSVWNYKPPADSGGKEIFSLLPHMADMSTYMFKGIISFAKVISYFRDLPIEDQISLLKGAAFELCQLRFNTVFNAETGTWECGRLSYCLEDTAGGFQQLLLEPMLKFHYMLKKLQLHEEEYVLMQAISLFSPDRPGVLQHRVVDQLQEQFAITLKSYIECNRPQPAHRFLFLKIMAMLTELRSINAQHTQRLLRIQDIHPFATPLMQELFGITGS

Several values for one entry are separate records, joined by “and”; a condition that tells them apart may be missing. Identical values can stand only once. Results filed as inconclusive are left out. More than one record can exist for a structure, and the calls need not agree. Activity calls are given as the source filed them. Unless noted, calls come from the whole dose curve; as a rule, active = well fitted curve in the direction sought with a large enough effect in the repeat runs; inconclusive = weak or mixed curves; inactive = no such curve, though single readings can be large; an effect the other way counts as inactive or inconclusive.
% is set by controls: 0 for no effect and ±100 for the full control effect.

Chain of Cytochrome P450 2C9 (Homo sapiens) (P11712 whole entry, looked up): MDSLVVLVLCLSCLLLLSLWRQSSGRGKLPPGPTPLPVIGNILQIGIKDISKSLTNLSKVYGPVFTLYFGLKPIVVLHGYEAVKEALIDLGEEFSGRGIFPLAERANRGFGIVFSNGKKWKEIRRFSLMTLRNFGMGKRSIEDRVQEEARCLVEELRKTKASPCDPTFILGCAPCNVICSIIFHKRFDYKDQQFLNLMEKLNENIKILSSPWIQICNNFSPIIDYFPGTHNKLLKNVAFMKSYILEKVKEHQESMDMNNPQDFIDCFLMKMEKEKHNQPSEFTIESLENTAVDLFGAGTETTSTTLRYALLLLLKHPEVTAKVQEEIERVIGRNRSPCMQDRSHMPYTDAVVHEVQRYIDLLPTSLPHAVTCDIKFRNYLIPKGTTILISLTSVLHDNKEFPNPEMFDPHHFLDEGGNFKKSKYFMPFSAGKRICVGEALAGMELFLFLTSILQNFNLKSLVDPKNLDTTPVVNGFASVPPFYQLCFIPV
Chain of Acetylcholinesterase (Homo sapiens) (P22303 whole entry, looked up): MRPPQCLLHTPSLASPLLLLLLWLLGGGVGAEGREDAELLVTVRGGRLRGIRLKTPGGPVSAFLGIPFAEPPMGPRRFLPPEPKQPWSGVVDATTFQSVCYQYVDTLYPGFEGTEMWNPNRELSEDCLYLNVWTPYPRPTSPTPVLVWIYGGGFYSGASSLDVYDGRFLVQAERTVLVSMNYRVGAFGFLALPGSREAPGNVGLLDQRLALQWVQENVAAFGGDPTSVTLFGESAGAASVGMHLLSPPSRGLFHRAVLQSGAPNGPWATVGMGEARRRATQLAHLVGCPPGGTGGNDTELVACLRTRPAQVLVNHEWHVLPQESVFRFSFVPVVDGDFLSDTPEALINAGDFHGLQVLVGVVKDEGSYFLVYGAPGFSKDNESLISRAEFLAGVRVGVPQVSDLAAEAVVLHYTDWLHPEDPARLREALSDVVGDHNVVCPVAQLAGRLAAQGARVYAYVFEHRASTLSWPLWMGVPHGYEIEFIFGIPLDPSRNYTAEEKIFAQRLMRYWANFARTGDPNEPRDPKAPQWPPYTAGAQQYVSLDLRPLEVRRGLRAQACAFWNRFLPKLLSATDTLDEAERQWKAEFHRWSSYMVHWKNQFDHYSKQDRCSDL
Chain of Cytochrome P450 3A4 (Homo sapiens) (P08684 whole entry, looked up): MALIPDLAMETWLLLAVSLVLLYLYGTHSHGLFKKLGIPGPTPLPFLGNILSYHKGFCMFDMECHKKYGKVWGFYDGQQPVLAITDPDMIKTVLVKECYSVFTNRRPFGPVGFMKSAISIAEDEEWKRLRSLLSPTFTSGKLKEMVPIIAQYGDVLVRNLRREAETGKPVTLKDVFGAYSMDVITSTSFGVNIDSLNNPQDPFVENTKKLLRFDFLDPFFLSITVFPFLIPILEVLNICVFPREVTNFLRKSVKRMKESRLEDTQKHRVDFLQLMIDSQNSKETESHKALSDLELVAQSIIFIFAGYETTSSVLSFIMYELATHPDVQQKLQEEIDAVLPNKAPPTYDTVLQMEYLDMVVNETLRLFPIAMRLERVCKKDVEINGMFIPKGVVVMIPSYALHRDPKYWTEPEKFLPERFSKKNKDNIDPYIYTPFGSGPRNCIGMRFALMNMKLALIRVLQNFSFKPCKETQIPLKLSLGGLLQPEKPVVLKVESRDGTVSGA
Chain of Cytochrome P450 1A2 (Homo sapiens) (P05177 whole entry, looked up): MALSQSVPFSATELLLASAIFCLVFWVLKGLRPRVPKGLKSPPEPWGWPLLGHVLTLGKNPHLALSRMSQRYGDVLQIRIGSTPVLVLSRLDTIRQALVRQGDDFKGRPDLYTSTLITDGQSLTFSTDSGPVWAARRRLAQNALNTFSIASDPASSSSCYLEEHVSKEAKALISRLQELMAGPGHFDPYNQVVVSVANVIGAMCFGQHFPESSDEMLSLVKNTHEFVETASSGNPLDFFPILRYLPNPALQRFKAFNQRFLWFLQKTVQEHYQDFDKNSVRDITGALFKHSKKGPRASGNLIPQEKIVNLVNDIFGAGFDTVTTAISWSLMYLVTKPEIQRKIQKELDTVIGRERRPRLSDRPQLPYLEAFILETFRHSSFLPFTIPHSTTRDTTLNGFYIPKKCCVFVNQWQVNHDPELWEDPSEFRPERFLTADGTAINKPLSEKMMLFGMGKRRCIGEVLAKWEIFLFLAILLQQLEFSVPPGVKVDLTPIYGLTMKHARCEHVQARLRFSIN
Chain of Voltage-gated inwardly rectifying potassium channel KCNH2 (Homo sapiens) (Q12809 whole entry, looked up): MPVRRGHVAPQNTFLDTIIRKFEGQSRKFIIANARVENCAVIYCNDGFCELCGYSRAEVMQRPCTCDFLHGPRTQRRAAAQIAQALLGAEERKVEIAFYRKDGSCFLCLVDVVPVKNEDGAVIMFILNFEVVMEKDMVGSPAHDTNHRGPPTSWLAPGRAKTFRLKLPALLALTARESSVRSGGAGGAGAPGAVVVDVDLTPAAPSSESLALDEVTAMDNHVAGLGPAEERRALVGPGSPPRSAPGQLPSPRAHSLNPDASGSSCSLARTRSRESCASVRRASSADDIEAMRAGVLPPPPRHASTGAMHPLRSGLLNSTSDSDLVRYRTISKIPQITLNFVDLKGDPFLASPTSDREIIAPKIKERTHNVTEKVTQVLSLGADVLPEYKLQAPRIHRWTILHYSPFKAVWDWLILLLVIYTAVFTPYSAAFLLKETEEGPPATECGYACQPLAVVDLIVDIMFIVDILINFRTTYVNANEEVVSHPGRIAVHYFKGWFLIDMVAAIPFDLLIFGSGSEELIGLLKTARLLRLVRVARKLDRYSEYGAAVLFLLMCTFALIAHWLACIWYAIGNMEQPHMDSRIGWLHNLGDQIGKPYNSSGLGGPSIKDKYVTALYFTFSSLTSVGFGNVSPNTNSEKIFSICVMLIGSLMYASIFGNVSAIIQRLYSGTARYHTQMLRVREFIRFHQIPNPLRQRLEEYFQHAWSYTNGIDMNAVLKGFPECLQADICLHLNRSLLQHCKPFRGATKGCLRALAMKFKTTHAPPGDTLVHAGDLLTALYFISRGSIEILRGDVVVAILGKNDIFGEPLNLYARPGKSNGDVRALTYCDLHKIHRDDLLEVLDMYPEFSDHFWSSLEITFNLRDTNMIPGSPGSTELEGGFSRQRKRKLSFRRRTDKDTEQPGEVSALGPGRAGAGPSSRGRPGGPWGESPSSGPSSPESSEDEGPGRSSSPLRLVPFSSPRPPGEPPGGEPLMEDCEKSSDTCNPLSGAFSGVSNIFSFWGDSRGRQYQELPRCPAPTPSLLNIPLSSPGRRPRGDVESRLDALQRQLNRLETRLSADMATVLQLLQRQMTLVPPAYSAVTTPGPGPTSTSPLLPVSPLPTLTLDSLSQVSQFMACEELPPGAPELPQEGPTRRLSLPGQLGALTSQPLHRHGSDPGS

As to `Cc1ccc(N)c(C)c1`, the Potency result in assay [1], in assay [2], in assay [3], in assay [4], in [5] and in assay [6] was “inactive” each time. Also, the Potency result in assay [11] is “inactive”. Besides, the Potency entry is “inactive and 896 nM (active)” in assay [7]; 39.5 µM (active) and 7.12 µM (active) in assay [8]; 35.7 µM (active) in assay [9]; 11.1 µM (active) and 2.83 µM (active) in assay [10]; 40 µM (active) in assay [12].
For the compound `CC(C)OC(=O)Cc1ccccc1`, the Potency result in assay [1], in assay [2], in [3], in [4], in [5] and in [6] was “inactive” throughout. In addition, the Potency result in assay [13], in [14], in assay [15], in assay [9], in assay [11] and in assay [12] was “inactive” in each case. Also, the Potency in assay [10] was 35.9 µM (active).
As for `CCc1ccccc1N`, the Potency result in assay [1], in assay [2], in assay [3], in [4], in assay [5] and in assay [6] was “inactive” throughout. For the same compound, the Potency result in [16], in [13], in [14], in assay [15] and in assay [11] was “inactive” each time. Further, the Potency in assay [8] was 89.4 µM (active).
On to `OCC1CO1` (configuration not stated), for which the Potency entry in assay [1], in [2], in assay [3], in assay [4], in [5] and in assay [6] was “inactive” throughout. In addition, the Potency result in [13], in [14], in assay [15], in [7], in assay [8] and in [9] was “inactive” in each case. Moreover, the Potency result in [10], in assay [11] and in assay [12] was “inactive” in each case.
Take `Clc1ccc2ccccc2c1`: the Potency result in [1], in [2], in assay [3], in assay [4], in assay [5] and in assay [6] was “inactive” throughout. The Potency entry in assay [16], in assay [13], in [14], in assay [15], in assay [8] and in assay [9] was “inactive” each time. In addition, the Potency entry in assay [11] and in assay [12] was “inactive” in each case.
As for `O=C1CC[C@@]2(O)[C@H]3Cc4ccc(O)c5c4[C@@]2(CCN3CC2CC2)[C@H]1O5`, the Potency result in assay [1], in [2], in assay [3], in assay [4], in [16] and in [13] was “inactive” each time. For the same compound, the Potency result in [14], in [15], in assay [8], in [9], in assay [10] and in [11] was “inactive” each time. For the same compound, in assay [12], the Potency result is “inactive”. For the same compound, the max activation in [17] was -2.95% (inactive).
For the compound `CCOC(=O)c1cncn1C(C)c1ccccc1` (configuration not stated), the Potency entry in [1], in [2], in assay [3], in [4], in assay [16] and in assay [13] was “inactive” throughout. The Potency entry in assay [14], in [15] and in assay [11] was “inactive” throughout. Also, the figures for the Potency in [6] and in [9] were 26.6 µM (active) and 12.3 µM (active), respectively. In addition, the max activation in assay [17] is 0.791% (inactive). The compound was called inactive in assay [18].
In the case of `CCC(C)Cl` (configuration not stated), the Potency entry in assay [1], in assay [2], in assay [3], in [4], in assay [6] and in assay [16] was “inactive” in each case. Also, the Potency entry in assay [13], in assay [14], in assay [15], in [7], in assay [8] and in assay [9] was “inactive” each time. Further, the Potency entry in assay [11] and in [12] was “inactive” in each case.
